# In the supplement of paper PMC8253809:
# Columns and labels:
# Assay in all cases: growth inhibition (% activity, log2 RLU normalised to DMSO / staurosporine); higher = more growth inhibition
# Settings in all cases: 33 µM
# DIPGX29 = system: DIPGX29 (H3.3 K27M diffuse intrinsic pontine glioma line)
# Method in brief: (§1)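 The growth-inhibition value comes from CellTiter-Glo luminescence, log2-transformed, normalised per plate to % activity between solvent and positive control wells, and taken as the median over replicates. Treatment of pHGG cell lines and H9-derived neural stem cells with approved drugs was at a single final concentration of about 33 μM, in triplicate, for 7 days at 37 °C, 5% CO2.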
# DIPGX37 = system: DIPGX37 (H3.3 K27M diffuse intrinsic pontine glioma line)
# Method in brief: as §1
# DIPGX7 = system: DIPGX7 (H3.3 K27M diffuse intrinsic pontine glioma line)
# Method in brief: as §1
# DIPGX9 = system: DIPGX9 (diffuse intrinsic pontine glioma line)
# Method in brief: as §1
# HGGX39 = system: HGGX39 (paediatric high-grade glioma line)
# Method in brief: as §1
# HGGX6 = system: HGGX6 (H3.3 G34R paediatric high-grade glioma line)
# Method in brief: as §1
# HNSC = system: HNSC
# Method in brief: as §1
# SUDIPGIV = system: SUDIPGIV (diffuse intrinsic pontine glioma line)
# Method in brief: as §1
# SUDIPGVI = system: SUDIPGVI (diffuse intrinsic pontine glioma line)
# Method in brief: as §1
# SUDIPGXIII = system: SUDIPGXIII (diffuse intrinsic pontine glioma line)
# Method in brief: as §1
Structure (SMILES),growth inhibition (DIPGX29) [%],growth inhibition (DIPGX37) [%],growth inhibition (DIPGX7) [%],growth inhibition (DIPGX9) [%],growth inhibition (HGGX39) [%],growth inhibition (HGGX6) [%],growth inhibition (HNSC) [%],growth inhibition (SUDIPGIV) [%],growth inhibition (SUDIPGVI) [%],growth inhibition (SUDIPGXIII) [%]
S=c1[nH]cnc2nc[nH]c12,20.1,10.9,25.3,10.6,23.2,24.2,58.1,28.8,13.4,18.8
O=C[C@H](O)[C@@H](O)[C@H](O)CO,1.32,0.386,0.91,1.55,1.07,1.49,0.405,-0.641,-1.35,-0.863
CNS(=O)(=O)CCc1ccc2[nH]cc(C3CCN(C)CC3)c2c1,0.0879,3.2,0.944,1.8,1.37,-0.244,1.62,1.09,2.79,-1.47
CCOc1ccccc1OC(c1ccccc1)C1CNCCO1 (stereo not given),0.58,2.23,-0.477,1.96,0.0675,0.362,-1.38,-0.307,-0.0566,0.138
COc1cc(/C=C/C(=O)N2CCN(CC(=O)N3CCCC3)CC2)cc(OC)c1OC,-0.327,0.826,-0.108,-0.784,0.66,-2.67,17.5,0.556,-3.03,-1.16
CC[C@@H]1/C=C(\C)C[C@H](C)C[C@H](OC)[C@H]2O[C@@](O)(C(=O)C(=O)N3CCCC[C@H]3C(=O)O[C@H](/C(C)=C/[C@@H]3CC[C@H](Cl)[C@H](OC)C3)[C@H](C)[C@@H](O)CC1=O)[C@H](C)C[C@@H]2OC,1.37,4.05,3.83,5.36,7.81,2.73,8.07,5.69,5.28,5.19
C=CC(=O)N1CCC[C@@H](n2nc(-c3ccc(Oc4ccccc4)cc3)c3c(N)ncnc32)C1,6.19,0.894,0.519,7.17,1.36,12.5,10.8,-2.32,2.15,-9.86
Cc1cnc(C(=O)NCCc2ccc(S(=O)(=O)NC(=O)NC3CCCCC3)cc2)cn1,0.556,2.29,1.52,0.701,1.35,1.61,0.478,0.461,1.46,0.0328
CCOC(=O)[C@H](CCc1ccccc1)N[C@@H](C)C(=O)N1Cc2ccccc2C[C@H]1C(=O)O,1.41,1.99,3.28,3.18,5.5,3.4,5.54,3.99,0.712,0.247
O=c1[nH]c(=O)n([C@H]2C[C@H](O)[C@@H](CO)O2)cc1I,0.0722,-1.6,-3.14,-0.0918,-2.1,-0.2,17.9,-1.37,-0.112,0.635
NC(=O)Cc1cccc(C(=O)c2ccccc2)c1N,-1.79,-2.49,-1.26,-0.361,-1.73,0.913,-2.2,-3.13,-0.113,0.258
CC(C)C(=O)Oc1ccc(CO)cc1[C@H](CCN(C(C)C)C(C)C)c1ccccc1,0.102,-1.82,0.436,0.893,1.59,-1.41,0.95,-0.518,1.55,0.403
CN(CCOc1ccc(NS(C)(=O)=O)cc1)CCc1ccc(NS(C)(=O)=O)cc1,-2.77,-1.46,0.833,-2.46,-2.37,-1.41,-6.33,-2.75,-13.8,0.844
CCN1CCCC1CNC(=O)c1cc(S(=O)(=O)CC)c(N)cc1OC (stereo not given),2.92,-2.18,2.4,-0.361,1.17,-1.1,0.824,2.02,-8.92,-0.464
CCCCCCCCCCCCCCCC(=O)O[C@@H]1[C@@H](O)[C@@H](O)[C@@H]([C@H](NC(=O)[C@@H]2C[C@@H](CCC)CN2C)[C@H](C)Cl)O[C@@H]1SC,0.38,-0.882,0.64,-0.0578,2.42,2.01,-1.46,1.12,0.759,-0.501
CC(=O)/N=c1/sc(S(N)(=O)=O)nn1C,1.46,2.45,2.3,1.1,4.29,1.67,5.67,0.751,1.6,-14.4
CCOC(=O)[C@H](CCc1ccccc1)N[C@@H](C)C(=O)N1[C@H](C(=O)O)C[C@@H]2CCC[C@@H]21,-3.8,-1.96,-1.64,-2.68,-4.08,-5.1,1.84,-2.04,-7.46,-2.12
CN(C)CC/C=C1/c2ccccc2Sc2ccc(Cl)cc21,-0.186,0.387,0.793,0.131,0.989,2.17,-1.13,-1.17,-0.358,-1.03
CC(=O)OCC(=O)[C@@]12OC(C)(C)O[C@@H]1C[C@H]1[C@@H]3C[C@H](F)C4=CC(=O)C=C[C@]4(C)[C@@]3(F)[C@@H](O)C[C@@]12C,0.7,2.1,-1.12,3.42,2.3,-0.607,5.54,-2.88,0.11,2.76
NCCCC[C@H](N[C@@H](CCc1ccccc1)C(=O)O)C(=O)N1CCC[C@H]1C(=O)O,-0.869,-1.25,-0.813,-0.846,-1.12,1.27,-1.56,-0.401,-1.38,-4.08
CCN(CC)CCNC(C(=O)OCCC(C)C)c1ccccc1 (stereo not given),2,-0.0996,4.26,1.08,0.0597,0.247,74.6,1.14,-6.42,2.01
NCCS,-2.8,-1.3,-0.687,-1.29,-2.78,-3.18,0.969,-2.89,-5.68,0.354
